Results: PubChem BioAssay (NCI)
The panel holds about 83,000 compounds, 20% with a hit somewhere; the sample as a whole holds those more often.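 48-hour exposure, single concentration, 96-well plates; percent growth endpoint where 0 means no net growth. Active: below 10.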 Values without a mark were called inactive. Active and inactive are the calls of the source.

Tests used:
Assay in all cases: NCI-60 one-dose screen, 48 h (100 = growth as untreated, 0 = no growth, -100 = all killed)
Details in all cases: 10 µM unless noted
NCI-H23 lung = tested on: NCI-H23 lung
NCI-H226 lung = tested on: NCI-H226 lung
NCI-H322M lung = tested on: NCI-H322M lung
HOP-62 NSCLC = tested on: HOP-62 NSCLC
NCI-H460 lung = tested on: NCI-H460 lung
HOP-92 NSCLC = tested on: HOP-92 NSCLC
NCI-H522 lung = tested on: NCI-H522 lung
A549/ATCC NSCLC = tested on: A549/ATCC NSCLC
786-0 renal = tested on: 786-0 renal
COLO 205 colon = tested on: COLO 205 colon
DU-145 prostate = tested on: DU-145 prostate
K-562 leukemia = tested on: K-562 leukemia
MALME-3M melanoma = tested on: MALME-3M melanoma
MDA-MB-231 breast = tested on: MDA-MB-231 breast
RXF 393 renal = tested on: RXF 393 renal
SF-268 CNS = tested on: SF-268 CNS
SF-295 CNS = tested on: SF-295 CNS
SF-539 CNS = tested on: SF-539 CNS
UACC-257 melanoma = tested on: UACC-257 melanoma
M14 melanoma = tested on: M14 melanoma

| Compound | growth (NCI-H23 lung) | growth (NCI-H226 lung) | growth (NCI-H322M lung) | growth (HOP-62 NSCLC) | growth (NCI-H460 lung) | growth (HOP-92 NSCLC) | growth (NCI-H522 lung) | growth (A549/ATCC NSCLC) | growth (786-0 renal) | growth (COLO 205 colon) | growth (DU-145 prostate) | growth (K-562 leukemia) | growth (MALME-3M melanoma) | growth (MDA-MB-231 breast) | growth (RXF 393 renal) | growth (SF-268 CNS) | growth (SF-295 CNS) | growth (SF-539 CNS) | growth (UACC-257 melanoma) | growth (M14 melanoma) |
| --- | --- | --- | --- | --- | --- | --- | --- | --- | --- | --- | --- | --- | --- | --- | --- | --- | --- | --- | --- | --- |
| COc1ccccc1CNc1c2ccccc2nc2ccccc12 | 30.9% | 39.9% | 48.6% | 44.5% | 10.2% | 18.2% | 62.4% | 34.2% | 39.3% | 12.8% | 50.5% | 10.1% | 45.9% | 57.6% | 30.6% | 65.1% | 37.4% | 21.2% | 64.1% | 40.8% |
| c1ccc([P+](c2ccccc2)(c2ccccc2)c2ccc3c4ccc([P+](c5ccccc5)(c5ccccc5)c5ccccc5)c5cccc(c6cccc2c63)c54)cc1 | 8.37% (active) | 15.7% | 17.8% | 14.1% | 4.26% (active) | 9.54% (active) | 6.86% (active) | 11% | 40.7% | 1.4% (active) | 19.5% | 11.8% | -13% (active) | 9.37% (active) | 42.5% | 24.4% | 3.75% (active) | -27.1% (active) | 15.2% | 15.4% |
| CCOc1nc(-c2ccccc2)cc2c(O)c(C(=O)N/N=C/c3ccccc3)[nH]c(=O)c12 | 111% | 106% | 128% | 115% | 114% | 107% | 74.4% | 114% | 112% | 111% | 115% | 48.2% | 136% | 117% | 119% | 106% | 134% | 112% | 101% | 118% |
| O=c1c2ccccc2n2cnc3ccc(Cl)c1c32 | 86.2% | 93.9% | 90.2% | 93.1% | 58.5% | 102% | 65.4% | 67.8% | 73.3% | 91.8% | 62.8% | 97.2% | 90.7% | 90.7% | 69.8% | 86.9% | 85.9% | 88.4% | 95.7% | 83.9% |
| Cc1nc2sc(C(=O)Nc3ccc(Br)cc3)c(N)c2cc1C(O)c1ccccc1 (stereo not given) | 61.1% | 68% | 90.4% | 67.5% | 69% | 77% | 60.5% | 64.4% | 81% | 64.5% | 81.7% | 12.1% | 63.9% | 57.9% | 86.6% | 75.8% | 69.5% | 66.7% | 61.8% | 38.9% |
| CCNCCNc1cc(-c2ccc(C(F)(F)F)cc2)c(C#N)c2nc3ccccc3n12 | -83.7% (active) | -66.1% (active) | -56.2% (active) | -67.7% (active) | -81.4% (active) | -81.2% (active) | -69% (active) | -76.4% (active) | -96.2% (active) | -80.4% (active) | -95.1% (active) | -50.9% (active) | -78.1% (active) | -79.8% (active) | -93.9% (active) | -75.3% (active) | -72.5% (active) | -88% (active) | -80.2% (active) | -82.5% (active) |
| CCOc1ccccc1Cn1ccnc1CCc1c(Cl)c(O)cc(O)c1C(=O)OC | 95.4% | 102% | 83% | 85.9% | 104% | 90.4% | 76.2% | 87.7% | 101% | 102% | 104% | 94.7% | 91.8% | 96.7% | 108% | 102% | 95.2% | 103% | 93.7% | 95.2% |
| COC(CC(F)F)c1cn(S(=O)(=O)c2ccc(C)cc2)c2ccccc12 (stereo not given) | 52% | 75.9% | 27.8% | 34.1% | 11.6% | 40.8% | 42.7% | 33.9% | 35.3% | 3.62% (active) | 21.3% | 14.5% | 50.9% | 38.2% | 39.4% | 42% | 15% | 15.7% | 37.1% | 7.65% (active) |
| CC1=NC2=Nn3c(c4cnn(-c5ccccc5)c4n/c3=N\N)NN2C(c2ccccc2)=C1 | 87.5% | 90.7% | 87.6% | 96.1% | 88.5% | 74.3% | 89% | 96% | 104% | 107% | 105% | 102% | 87.9% | 88.7% | 74% | 96.1% | 90.7% | 94.7% | 101% | 93.1% |
| COc1ccc(-c2nc3c(ncc4ccc(=O)[nH]c43)s2)cc1 | 78.8% | 76.1% | 77.7% | 90.2% | 40.8% | 87.7% | 85.3% | 56.1% | 88.3% | 83.6% | 67.7% | 93.3% | 93.9% | 81.5% | 88.5% | 76.6% | 88.1% | 84% | 118% | 74.7% |
| Cn1cc(-c2csc(-c3c[nH]c4ccc(Br)cc34)n2)c2ccnc(Cl)c21 | 62.1% | 59.4% | 67.1% | 101% | 9.96% (active) | 64.2% | 56.3% | 42.4% | 47% | 42.5% | 42.9% | 17.6% | 112% | 54.8% | 51% | 86.7% | 62.1% | 67.6% | 17.4% | 43.2% |
| CCCCCCCCCCC(CN(CC)CC)C(O)c1ccccc1 (stereo not given) | 38% | 15.4% | 80.3% | 53.4% | 21.7% | -1.6% (active) | -14.4% (active) | 54.7% | 49.1% | -42.6% (active) | 29.1% | -21.2% (active) | -37.3% (active) | 10.1% | -7.14% (active) | 40.5% | 36.5% | 32.1% | 18.2% | -44.1% (active) |
| CC(C)c1ccc(C(=O)Nc2sc3c(c2C(N)=O)CCC(=O)C3)cc1 | -7.38% (active) | 50.9% | 69.4% | 26.2% | 1.37% (active) | -32% (active) | -55.8% (active) | 16.8% | 19.7% | -43.6% (active) | 31.2% | 1.14% (active) | -23.8% (active) | -54.4% (active) | -7.12% (active) | 17.8% | -3.53% (active) | -68.8% (active) | -11.8% (active) | -55.6% (active) |
| Cc1cc(=O)n(C(=O)Nc2ccccc2Cl)c2cc(O)ccc12 | 98.6% | 98.7% | 88.7% | 89.2% | 100% | 79.7% | 95.2% | 101% | 103% | 100% | 108% | 109% | 93% | 101% | 109% | 95.8% | 101% | 97.8% | 96.5% | 96.4% |
| Cc1cc(C(=O)O)c(C)n1-c1cccc(C(=O)O)c1 | 78.7% | 100% | 94% | 96.7% | 35.1% | 90.5% | 46% | 71.4% | 106% | 92.5% | 16.9% | 63.3% | 113% | 96.8% | 61.8% | 84.5% | 61.3% | 102% | 70.1% | 90.9% |
